# Bioassay records as filed in PubChem BioAssay.
# Rows were chosen to be rich in hits. Some 4.1% of all compounds tested hit in one or more screens of this group.
# FMDV antiviral – foot and mouth disease virus antiviral activity; AID 1159524; FMDV antiviral cell-based qHTS; Potency, µM (highest dose often 57.9 µM), for the others: at the highest dose activity change, negative = inhibition, usual class: inhibitors; 410,000 compounds, 1.2% hits; calls by dose curve; tested in HEK293T cells; note: read-out not given here; nearly all actives have a fitted effect of over 45% in size
# AmpC inh detg – blocks E. coli AmpC beta-lactamase in detergent assay; P00811; AmpC hydrolysis of nitrocefin, absorbance 480 nm, 0.01% Triton; Potency, µM (series often up to 114 µM), inactives show top-dose activity change, negative = inhibition, most hits filed as inhibitors; 370,000 compounds, 0.041% hits;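 note: 0% = no-compound wells and -100% = no-enzyme wells; nearly all actives have a fitted effect of over 25% in size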
# Target sequence (P00811 whole entry, looked up): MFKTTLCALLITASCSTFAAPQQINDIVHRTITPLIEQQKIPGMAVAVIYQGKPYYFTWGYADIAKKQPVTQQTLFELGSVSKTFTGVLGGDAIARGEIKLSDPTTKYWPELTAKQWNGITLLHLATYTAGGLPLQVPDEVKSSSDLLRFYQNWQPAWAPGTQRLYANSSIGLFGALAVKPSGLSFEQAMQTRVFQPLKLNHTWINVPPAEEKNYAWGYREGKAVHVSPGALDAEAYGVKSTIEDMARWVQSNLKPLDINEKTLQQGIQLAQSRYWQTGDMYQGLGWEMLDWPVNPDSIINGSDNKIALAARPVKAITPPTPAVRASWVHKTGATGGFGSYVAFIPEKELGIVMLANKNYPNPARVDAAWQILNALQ
#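 20 mM phosphate pH 7.0 + 0.01% (detergent screen) or 0.0001% Triton X-100; 5.3 nM AmpC reagent; cpd preinc 15 min RT; nitrocefin (800 uM stock) to start; A480 q20 s × 4 min; Activity was normalised to no-enzyme and no-compound control wells.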
# AmpC inh no detg – AmpC beta-lactamase inhibition without detergent; AID 485341; P00811; Potency, µM (doses to about 57.1 µM), without a hit: at the top dose activity change, negative = inhibition, hits mostly inhibitors; AmpC nitrocefin hydrolysis, absorbance 480 nm, 0.0001% Triton; 330,000 compounds, 0.52% hits;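 note: plate controls were no compound for no effect and no enzyme for full effect; nearly all actives have a fitted effect of over 20% in size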
#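 AmpC (5.3 nM in the dispensed reagent) in 20 mM phosphate pH 7.0 with 0.01% (detergent screen) or 0.0001% Triton X-100 was preincubated with compounds for 15 min at room temperature. Nitrocefin was then added from an 800 uM solution, and hydrolysis was followed at 480 nm.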
# Sm TGR inh – inhibitors of Schistosoma mansoni thioredoxin glutathione reductase | Q962Y6 | purified TGR, DTNB reduction, TNB absorbance 405 nm | Potency, µM (top dose mostly 114 µM), inactives show at the top dose activity change, negative = inhibition, usual class: inhibitors | 360,000 compounds, 3% hits | AID 485364; note: nearly all actives have a fitted effect of over 60% in size
#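 First, TGR (20 nM dispensed) and NADPH were mixed with compound. Second, a 15 min room-temperature incubation followed. Third, further NADPH and then DTNB were added to start the reaction. Finally, TNB absorbance was monitored kinetically.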
# AMA1-RON2 inh – AMA1-RON2 (P. falciparum) interaction inhibition | AlphaScreen AMA1-biotinylated RON2 peptide binding | Potency, µM (doses to about 58.2 µM), for inactives: at the highest dose activity change, negative = inhibition, actives largely listed as inhibitors | 360,000 compounds, 0.2% hits;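 note: 0% = vehicle wells and -100% = peptide control; nearly all actives have a fitted effect of over 45% in size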
#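 AMA1 (3D7) with his tag at 25 nM final met compounds first, then biotinylated RON2 peptide at 25 nM; detection used donor plus acceptor beads, 10 µg/mL apiece, read by AlphaScreen after 30 min at room temperature.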
# * hit, by the source's call; ? = inconclusive; / = not tested or not shown; [ ] = dose if it differs, or a comment. Unless noted, calls come from the whole dose curve; as a rule, active = well fitted curve in the direction sought with a large enough effect; inconclusive = small, poorly fitted or top-dose-only effect, or another doubt; inactive = no such curve, though single readings can be large; an effect the other way counts as inactive or inconclusive. Unless noted, % is set by controls: 0 for no effect and ±100 for the full control effect; potency is the fitted concentration of half-maximal effect.
SMILES,FMDV antiviral,AmpC inh detg,AmpC inh no detg,Sm TGR inh,AMA1-RON2 inh
COc1ccc(-c2cc(C(=O)NCc3ccco3)c3ccccc3n2)cc1,19%,?,64%,40µM*,0%
C[C@H](CC[C@@H]1OC1(C)C)C1CC[C@H]2[C@@H]3CC=C4C[C@@H](O)CC[C@]4(C)[C@H]3CC[C@]12C (some centres undefined),13%,/,/,/,/
Cc1ccc(NC(=O)CN2C(=O)N/C(=C/c3cc(C)n(-c4cccc(C(=O)O)c4)c3C)C2=O)cc1,7%,1%,-4%,20µM*,-4%
O=C(/C=C/c1ccco1)Nc1ccc2nn(-c3ccccc3)nc2c1,9%,-12%,?,32µM*,-14%
COc1ccc(C(=O)C2CCCN(C(=O)CCc3ccccn3)C2)c(C)c1 (centres undefined),-13%,8%,42%,2%,-6%
CN(Cc1cnccn1)C(=O)CC1C(=O)NCCN1Cc1c(F)cccc1Cl (centres undefined),-9%,3%,-8%,32µM*,38%
O=C(NC1CCCCC1)C(c1cccnc1)N(C(=O)CCl)c1cccc(Cl)c1 (centres undefined),7.9µM*,1%,153%,4µM*,9%
COc1ccc(-c2cn3c(n2)sc2cc(C(=O)NCCC4=CCCCC4)ccc23)cc1,0%,12%,/,1%,/
COc1ccc(S(=O)(=O)CCC(=O)NCCc2ccc(C)cc2)cc1,7%,0%,4%,32µM*,-10%
COc1ccccc1N1CCN(c2ccc(-c3nc(-c4ccccc4)no3)cc2[N+](=O)[O-])CC1,-13%,0%,/,-2%,/
CCOC(=O)COn1c(=O)c(-c2ccc(F)cc2)[n+]([O-])c2ccccc21,-7%,-11%,-8%,89µM*,3%
O=C(c1cc2nc(-c3ccc(F)cc3)cc(C(F)(F)F)n2n1)N1CCCCC1c1cccnc1 (centres undefined),18µM*,?,107%,1%,18%
C=CCNC(=O)c1ccccc1NC(=O)C1CC(=O)N(C(C)C)C1 (centres undefined),-9%,2%,-9%,18µM*,4%
O=C(O)C1CCCN1S(=O)(=O)c1ccc(F)cc1 (centres undefined),-9%,-13%,-9%,-15%,8%
CCc1ccccc1N(C)C(=O)c1sc2nc3n(c(=O)c2c1C)CCCCC3,-7%,7%,/,-11%,/
COc1ccc(CNC(=O)C2CCCN(S(=O)(=O)c3ccc4c(ccn4C)c3)C2)c(OC)c1 (centres undefined),-11%,-1%,/,5%,/
CN(Cc1cnccn1)C(=O)CC1C(=O)NCCN1CC(c1ccccc1)c1ccccc1 (centres undefined),6%,5%,83%,45µM*,16%
Oc1ccc(Cl)cc1/C=N/c1nccs1,-14%,-2%,-17%,20µM*,7%
Cc1c(C(=O)N2CCCC(c3ccccc3)C2)sc2ncnc(NCCc3ccccn3)c12 (centres undefined),-12%,/,/,/,/
COc1cc(C(=O)NCc2cccnc2)ccc1OCC(=O)Nc1cccc(C(F)(F)F)c1,11µM*,?,35%,-4%,-2%
CC(=O)Nc1cccc(NC(=O)c2ccc(S(=O)(=O)NCc3ccco3)cc2)c1,-23%,/,/,/,-13%
CCCc1nc2sc3ccccc3c(=O)c2c(=O)n1Cc1ccc(OC)cc1,?,-8%,-15%,-13%,-20%
COc1cc(C)c(NC(c2ccccc2)c2ccccc2)cc1OC,?,-6%,-6%,-22%,35µM*
Cc1ccc(NC(=O)C(C)Sc2nnc(C)n2C)cc1 (centres undefined),2%,-17%,321%,?,-1%
COc1ccc(Cn2ccnc2SCC(=O)NCc2ccccc2)cc1,13%,-8%,/,1%,/
SMILES,FMDV antiviral,AmpC inh detg,AmpC inh no detg,Sm TGR inh,AMA1-RON2 inh
Cc1cccc(C)c1N1C(=O)CC(N(O)c2ccccc2)C1=O (centres undefined),-18%,6%,-12%,14µM*,-12%
CCn1c(SCC(=O)Nc2nccs2)nnc1-c1ccccc1,15%,-1%,?,2%,9%
O=S(=O)(c1ccccc1)c1cc(O)ccc1O,34%,6%,-17%,28µM*,23%
CCc1cccc(CC)c1N(COC)C(=O)Cn1c(C)nc2ccccc21,10µM*,-3%,/,0%,/
CC[C@@]1(c2ccccc2OC)C(=O)N(C(=O)OC)N1C(=O)OC,?,?,-3%,25µM*,1%
CCn1c2ccccc2c2cc(NC(=O)COc3ccccc3)ccc21,-26%,-7%,25µM*,-10%,-4%
O=C(c1csnn1)N1CCC2(CC1)CN(c1ccccn1)C2,-11%,/,/,/,/
CCc1ccccc1Nc1sc(C(=O)c2cccc(OC)c2)c(N)c1S(=O)(=O)c1ccccc1,-15%,-9%,/,1%,/
Cc1ccc(-n2[nH]c(=O)c(-c3ccccn3)c2C)cc1,7.1µM*,0%,-13%,0%,63%
Cc1ccc(-n2nnnc2CNC(=O)c2ccccc2S(C)(=O)=O)cc1C,-18%,19%,/,4%,/
O=c1c(-c2cc(-c3ccccc3)nc3c2COc2ccccc2-3)coc2ccc(Cl)cc12,-6%,-2%,/,-5%,/
Cc1cccc(N(CC(N)=O)C2SC(=O)N(Cc3cccc(C(=O)O)c3)C2=O)c1 (centres undefined),-3%,-7%,/,-21%,/
Cc1onc(-c2ccccc2)c1C(=O)N(Cc1ccco1)Cc1cccs1,-27%,-5%,-19%,18µM*,-11%
COC(=O)c1cccc(N/C=C(\[N+](=O)[O-])S(=O)(=O)c2ccccc2)c1,20%,-9%,-17%,?,-2%
COc1ccc2nc(N3C(=O)C(O)=C(C(=O)c4ccco4)C3c3ccc(C)o3)sc2c1 (centres undefined),-2%,?,-37%,32µM*,28%
N#Cc1ccccc1NC(=O)COC(=O)c1cccs1,22%,/,-20%,/,7%
COc1cc2c(cc1NC(=O)c1ccc3c(c1)OCO3)oc1ccccc12,/,-6%,-29%,-2%,-2%
S=c1[nH]nc(COc2ccccc2)n1/N=C/C=C/c1ccco1,2%,-1%,16µM*,13µM*,45%
CCOc1ccc(Nc2nc(N)c3ccccc3n2)cc1,8.9µM*,-13%,-24%,-3%,-18%
CCOC(=O)COn1c(=O)c(-c2ccc(Br)cc2)[n+]([O-])c2ccccc21,0%,-1%,-13%,-15%,17%
CCCCC(=O)Nc1nc2c(s1)COc1ccccc1-2,-2%,-13%,-1%,-20%,-4%
CCOC(=O)/C=C/C(=O)OCC(=O)Nc1ccc(Cl)cn1,-19%,-7%,-13%,0%,5%
O=[N+]([O-])c1ccc(C(O)CN=Cc2ccc(O)cc2O)cc1 (centres undefined),-7%,-4%,13µM*,/,73%
C=CCn1c(O)c(C2=c3ccccc3=NC2=O)c2ccccc21,28µM*,2%,-29%,?,?
CC[C@H]1OC(=O)C[C@@H](O)[C@H](C)[C@@H](O[C@@H]2O[C@H](C)[C@@H](O)[C@H](N(C)C)[C@H]2O)[C@@H](CCN2C[C@H](C)C[C@H](C)C2)C[C@@H](C)C(=O)/C=C/C(C)=C/[C@@H]1CO[C@@H]1O[C@H](C)[C@@H](O)[C@@H](OC)[C@H]1OC,-12%,/,/,/,/
O=C(NCC1CCN(c2ccc(S(=O)(=O)N3CCOCC3)cc2)CC1)c1ccc(Cl)cc1,40µM*,-7%,25%,0%,1%
